The list is not random: actives were taken first. Their share in the collection is about 18%.
TDP1 cell noCPT – qHTS for Inhibitors of human tyrosyl-DNA phosphodiesterase 1 (TDP1): qHTS in cells in absence of CPT; DT40 Tdp1-/- hTDP1 cells, no CPT, ATP luminescence, 48 h; Potency, µM (doses to about 46.2 µM), most hits filed as inhibitors; 420,000 tested, 15% active; AID 686978, 2013; note: nearly all actives have a fitted effect of over 55% in size
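Luminescent ATP content (CellTiter-Glo) served as the growth readout. Knockout chicken DT40 cells expressing human TDP1 were exposed to compounds without camptothecin for a minimum 48 hr at 37 °C.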
CtBP-E1A blk – blocks the CtBP interaction with E1A. 340,000 tested, 0.49% active. AlphaScreen GST-E1A/His-CtBP binding, 1536-well; hits give low values. activity change, % (concentration not given with the values). AID 651724; in the data active = activity change below about -65%; inconclusive = mostly about -30% to -63%
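In 5 uL wells, 23 nL compound meets equimolar GST-E1A and His-CtBP (5X stock 125 nM each) for 2 h, 37 °C. Beads (5X, 50 ug/mL) then 1 h, 37 °C, dark.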
TDP1 block – TDP1 (human) enzyme inhibition. Q9NUW8. recombinant TDP1, AlphaScreen DNA substrate cleavage. Potency, µM (series often up to 130 µM), actives largely listed as inhibitors. 350,000 tested, 0.28% active; note: nearly all actives have a fitted effect of over 40% in size
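Recombinant E. coli-expressed Tdp1 (1 nM) preincubated with compound 15 min at RT, then 5'-biotin/3'-phosphotyrosine-FITC DNA substrate (15 nM) added for 5 min. AlphaScreen beads (10 ug/ml) added, 10 min RT; tyrosine-FITC cleavage read as signal loss.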
IL1B secr inh – blocks inflammasome-driven IL-1 beta release | THP-1 LPS/ATP IL-1B secretion, AlphaLISA, 16 h; hits give low values | activity change, % at 57.5 µM | 360,000 tested, 4.7% active | AID 743279; in the data active = activity change below about -50%; inconclusive = mostly about -30% to -49%
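THP-1 cells pretreated 1 hr with compounds (up to 57.5 uM final), then stimulated with LPS (250 ng/mL final) plus ATP (1.25 mM final); secreted IL-1B measured by AlphaLISA after 16 hr, decreased signal indicating inhibition.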
DT40 TDP1 CPT – growth inhibition of DT40 Tdp1-/-;hTDP1 cells with camptothecin (screen for TDP1 inhibitors). chicken DT40 Tdp1-/-;hTDP1 cells + 20 nM CPT, ATP luminescence, 48 h. Potency, µM (doses to about 46.2 µM), actives largely listed as inhibitors. 420,000 tested, 12% active; note: nearly all actives have a fitted effect of over 55% in size
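Chicken DT40 Tdp1-/- cells stably complemented with human TDP1 were seeded at 400 cells/well in medium containing 20 nM camptothecin, exposed to pin-transferred compounds, and grown at 37 °C for at least 48 hr. Viability was read as ATP luminescence.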
Six1-Eya2 inh – Six1/Eya2 interaction inhibition; Q15475+O00167; AlphaScreen GST-Six1/His-Eya2 binding, biochemical; hits give low values; activity change, % (concentration not given with the values); 360,000 tested, 0.56% active; AID 651725; in the data active = activity change below about -65%; inconclusive = mostly about -30% to -63%
Target sequence (O00167 whole entry, looked up): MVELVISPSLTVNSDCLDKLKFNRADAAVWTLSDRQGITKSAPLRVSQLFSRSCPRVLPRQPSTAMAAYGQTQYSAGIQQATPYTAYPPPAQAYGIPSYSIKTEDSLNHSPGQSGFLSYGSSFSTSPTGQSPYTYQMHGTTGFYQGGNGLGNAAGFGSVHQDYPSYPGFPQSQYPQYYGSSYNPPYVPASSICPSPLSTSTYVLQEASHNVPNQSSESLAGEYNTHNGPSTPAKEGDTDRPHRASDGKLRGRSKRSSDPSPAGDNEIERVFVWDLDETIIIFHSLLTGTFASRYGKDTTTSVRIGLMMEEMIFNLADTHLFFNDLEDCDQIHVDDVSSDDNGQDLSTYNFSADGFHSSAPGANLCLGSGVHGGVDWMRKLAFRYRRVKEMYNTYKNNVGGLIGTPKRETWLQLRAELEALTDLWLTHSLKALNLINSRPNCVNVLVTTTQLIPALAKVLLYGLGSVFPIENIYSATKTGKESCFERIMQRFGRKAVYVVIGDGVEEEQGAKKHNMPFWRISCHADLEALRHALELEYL
Target sequence (Q15475 whole entry, looked up): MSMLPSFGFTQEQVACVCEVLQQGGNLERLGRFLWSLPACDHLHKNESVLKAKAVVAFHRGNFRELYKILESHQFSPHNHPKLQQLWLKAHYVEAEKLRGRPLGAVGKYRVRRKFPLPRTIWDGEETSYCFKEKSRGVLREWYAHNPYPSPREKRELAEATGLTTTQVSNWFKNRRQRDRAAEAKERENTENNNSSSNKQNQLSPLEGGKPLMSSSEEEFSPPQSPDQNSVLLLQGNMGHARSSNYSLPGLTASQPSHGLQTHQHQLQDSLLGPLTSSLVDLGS
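GST-Six1 + His-Eya2 (5X stock: 250/500 nM); Tris pH 8.0, 300 mM NaCl, 0.05% BSA, 0.02% Tween 20; GSH donor/Ni acceptor beads; 1 h 37 °C dark; AlphaScreen readout.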
A number is an active result; . = inactive; ? = inconclusive; / = not tested or not shown. Unless noted, calls come from the whole dose curve; as a rule, active = well fitted curve in the direction sought with a large enough effect; inconclusive = small, poorly fitted or top-dose-only effect, or another doubt; inactive = no such curve, though single readings can be large; an effect the other way counts as inactive or inconclusive.

SMILES	TDP1 cell noCPT	CtBP-E1A blk	TDP1 block	IL1B secr inh	DT40 TDP1 CPT	Six1-Eya2 inh
O=C1NC(c2ccncc2)Nc2ccccc21 (stereo unspecified)	.	.	.	.	.	.
Cc1ccc(Cl)c(OCC(=O)NCC(c2cccs2)N2CCOCC2)c1 (stereo unspecified)	?	.	/	?	26µM	.
COc1cccc(S(=O)(=O)Nc2ccc3c(c2)OCCO3)c1	?	.	/	.	?	.
CCOc1ccc2[nH]c3c(N4CCC5(CC4)OCCO5)ncnc3c2c1	23µM	.	.	?	23µM	.
N#CCSc1nnc2sc3ccccc3n12	.	.	.	.	.	.
CC1(C(=O)N2CCN(c3ccc([N+](=O)[O-])cc3)CC2)CC1(Cl)Cl (stereo unspecified)	?	/	/	.	?	.
CCC(=O)Nc1ccc(C(=O)CSc2nnc(-c3ccccc3F)n2C2CC2)cc1	?	.	.	.	?	.
CN(C)c1ccc(Nc2ncnc3sc4c(c23)CCCC4)cc1	23µM	/	.	/	?	/
Cc1ccc(-c2noc(-c3ccccc3C(=O)NCc3ccco3)n2)cc1	?	.	/	.	?	.
CCOc1ccc(N=Cc2ccc(N(C)C)cc2)c(O)c1	7.3µM	.	/	.	15µM	.
CC#Cc1cc2c(cc1O)CCC1C2CCC2(C)C(O)CCC12 (stereo unspecified)	2.31µM	.	/	.	2.91µM	.
COc1ccc(OC)c(N/C(=N/C(=S)Nc2ccccc2)Nc2nc(C)cc(C)n2)c1	8.2µM	/	.	.	?	.
Fc1ccc(Cn2c(-c3cccc(Br)c3)nc3ccccc32)cc1	18.4µM	/	.	/	?	/
CCOc1ccc(-c2cc(C(=O)N3CCCC3)c3ccccc3n2)cc1	23µM	.	.	.	?	.
COC1OC2COC(c3ccccc3)OC2C(O)C1NC(C)=O (stereo unspecified)	.	.	/	.	.	.
O=C(NC(=S)Nc1ccccc1N1CCCC1)c1cccs1	14.6µM	/	.	.	16.4µM	.
COc1ccc(OCCSc2nc(-c3ccccc3)cc(=O)[nH]2)cc1	.	.	.	.	.	.
CC(C)(C)c1ccc(S(=O)(=O)NC(=O)C2(C)CCN2C(=O)C2(c3ccc(Cl)cc3)CC2)cc1 (stereo unspecified)	.	.	/	.	?	.
Cc1nc(-c2ccc(S(=O)(=O)Nc3ccccc3C)cc2)co1	.	.	.	.	?	.
O=C(c1ccccc1)c1cccc2ccccc12	.	.	/	.	.	.
Cc1ccc(F)cc1NC(=S)NCCc1ccccc1	25.9µM	/	.	.	?	.
Cc1ccc(-c2nc(SCC(=O)NCC3CCCO3)c(-c3ccc(Cl)cc3)[nH]2)cc1 (stereo unspecified)	20.6µM	.	.	?	?	.
COc1cccc(NC(=O)C2CCC(CNS(=O)(=O)c3ccc4c(c3)CC(C)N4C(C)=O)CC2)c1 (stereo unspecified)	18.4µM	.	.	.	23.1µM	.
CC(C)Nc1nc(NCc2ccccc2)c2sccc2n1	18µM	.	/	-101	9.2µM	.
Cc1ccccc1-c1nc(-c2ccc(NC(=O)c3ccc(Br)o3)cc2)no1	?	.	.	.	15.8µM	.
SMILES	TDP1 cell noCPT	CtBP-E1A blk	TDP1 block	IL1B secr inh	DT40 TDP1 CPT	Six1-Eya2 inh
CCN(CC)S(=O)(=O)c1ccc(-c2nnc(SCC(N)=O)n2CC)cc1	.	.	.	.	.	.
N/C(=N\OC(=O)CC1CCCCC1)c1cccnc1	.	.	.	.	.	.
CC(C(=O)O)c1ccc(-c2ccccc2)c(F)c1 (stereo unspecified)	.	.	.	.	.	.
COc1ccc(-c2cc(C(F)(F)F)n3nc(C(N)=O)cc3n2)cc1	.	.	/	.	.	.
CCOC(=O)C1=C(C)N[C@@]2(O)c3ccccc3C(=O)[C@@]12O	.	.	.	.	.	.
CCCC1c2ccc(C)n2CCN1C(=O)Nc1ccccc1Cl (stereo unspecified)	20.6µM	.	.	.	.	.
O=C1CN(c2nc(-c3ccccc3)c3cc(Cl)ccc3n2)c2ccccc2N1	21µM	.	.	.	16µM	.
Cn1nc(C(F)(F)F)c(C(=O)Nc2ccc(Cl)cc2)c1Cl	?	.	.	.	?	.
CCc1ccc(NC(=S)N(CCCN2CCOCC2)Cc2ccccn2)cc1	.	.	.	.	.	.
COc1ccccc1N1N=C(c2ccc([N+](=O)[O-])cc2)CC1c1ccccc1 (stereo unspecified)	?	?	/	.	?	?
COc1ccc(C(=O)NN)cc1	.	.	.	.	.	.
CCCCn1nnnc1NCc1ccc(N2CCCC2)cc1	?	.	.	.	?	.
C#CCN(C[C@@H]1[C@@H](OC(=O)NCC2CCCCC2)[C@@H](OC(=O)NCC2CCCCC2)Cn2c(=O)n(CCCCCC)c(=O)n21)S(=O)(=O)c1ccc(C)cc1	6.5µM	.	/	.	?	.
CC(C)CC(NC(=O)C1CCC(C)CC1)C(=O)N1CCN(c2ccccn2)CC1 (stereo unspecified)	23µM	.	.	.	16µM	.
CCOC(=O)C1(Cc2cccc(Cl)c2)CCCN(C(=O)c2ccco2)C1 (stereo unspecified)	?	.	.	.	?	.
O=C(NCc1ccc(F)cc1)C(=O)Nc1nc(C23CC4CC(CC(C4)C2)C3)cs1	?	.	.	.	?	.
CCOc1ccc(CCNC(=O)c2ccc3c(c2)N(Cc2ccccc2)C(=O)c2ccccc2S3=O)cc1OCC (stereo unspecified)	5.8µM	/	.	/	16µM	/
COc1ccc(OC)c(C2CC(=O)N3CN(c4cccc(Cl)c4C)CSC3=C2C#N)c1 (stereo unspecified)	?	.	.	.	.	.
CC(=O)Nc1nnc(C)s1	.	.	.	.	.	.
COc1ccc(-c2cc(=O)oc3cc(OC(=O)C4CCCCC4)ccc23)cc1	18µM	/	.	.	?	.
C=CCn1c(SCC(=O)c2ccc(O)c(O)c2)nnc1-c1cccc(C)c1	18.4µM	.	.	.	16.4µM	.
CC[n+]1c(C)sc2c(C)cc(C)cc21	?	.	.	.	23µM	.
O=C(COC(=O)CNC(=O)c1ccc(Br)cc1)NCCC1=CCCCC1	.	.	.	.	.	.
CCn1cnnc1SCC(=O)NCC1COc2ccccc2O1 (stereo unspecified)	1.8µM	.	.	.	.	.
COc1ccc2c(Cl)c(-c3nnc(SCC(=O)c4ccccc4)n3C)sc2c1	?	.	89.1µM	?	?	.
COCCSc1nc(N)c(NC(=O)c2ccco2)c(=O)[nH]1	.	.	.	.	.	.
C/C=C/C(=O)OCC(=O)Nc1c(Cl)cccc1Cl	.	.	.	.	.	.
CCOC(=O)c1ccccc1NC(=O)Cn1c(-c2nonc2N)nc2ccccc21	0.92µM	.	.	.	0.82µM	.
O=C1NC(Cc2ccc(O)cc2)c2nc3cc(F)c(F)cc3c(=O)n2-c2cc3ccccc3cc21 (stereo unspecified)	?	.	/	.	?	.
